Laboratory results: article PMC12820563, “FoxP3 forms a head-to-head dimer in vivo and stabilizes its multimerization on adjacent microsatellites”
The full ranking holds about 16,000 sequences; the median of “rpm ratio (pull-down/input)” is about 0.94, and the highest 2% start at about 1.7. This is one part of a sample in which the highest values are shown more often than they occur.

Each sequence was assayed against T1, MBP-FoxP1dN (Mus musculus, UniProt P58462 326-579) (assay: PD-seq (MBP pull-down with sequencing); 20 mM Tris-HCl pH 7.5, 100 mM NaCl, 1.5 mM MgCl2, 0.4 uM protein, 0.1 uM dsDNA library, 30 min, room temperature, amylose pull-down; high values mean tight binding). Details: protein: recombinant; tags: His6-MBP; chain copies: 2; dsDNA, one strand shown.
T1 sequence: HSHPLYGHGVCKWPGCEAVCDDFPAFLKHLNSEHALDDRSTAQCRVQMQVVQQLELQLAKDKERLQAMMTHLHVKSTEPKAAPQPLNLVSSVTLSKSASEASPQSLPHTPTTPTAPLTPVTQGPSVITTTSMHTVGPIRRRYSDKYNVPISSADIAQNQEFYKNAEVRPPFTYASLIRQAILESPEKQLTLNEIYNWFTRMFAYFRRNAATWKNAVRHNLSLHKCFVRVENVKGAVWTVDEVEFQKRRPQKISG
Procedure, shortened: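 Binding is given as reads-per-million enrichment, pull-down over input, with replicates pooled. The bait was an N-terminus-lacking mouse FoxP3 or FoxP1 fragment with a His6-MBP tag, expressed in E. coli and used at 0.4 µM with 0.1 µM Klenow-filled degenerate double-stranded DNA library for 30 min at room temperature in Tris pH 7.5 buffer with NaCl and MgCl2. Amylose resin pull-down with three washes was followed by proteinase K release, PCR barcoding and Illumina sequencing.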

| Sequence | binding signal |
| --- | --- |
| GATGATTGTTCTCCCAGCTGATGAATTCCCCTCTTCGAGTAAACAAATTTTCCTAATCTTTCTGTTCAAGCGCCATCTAC | 0.821 RPM ratio (pull-down/input) |
| GATGATTGTTCTCCCAGCTGATGAATTCTGTTATTCGAGTAAACAAATTTTCCTAATCTTTCTGTTCAAGCGCCATCTAC | 1.78 RPM ratio (pull-down/input) |
| GATGATTGTTCTCCCAGCTGATGAATTTGAGTTATCGAGTAAACAAATTTTCCTAATCTTTCTGTTCAAGCGCCATCTAC | 1.04 RPM ratio (pull-down/input) |
| GATGATTGTTCTCCCAGCTGATGAATTAGACATATCGAGTAAACAAATTTTCCTAATCTTTCTGTTCAAGCGCCATCTAC | 1.06 RPM ratio (pull-down/input) |
| GATGATTGTTCTCCCAGCTGATGAATTTGTGTTGTCGAGTAAACAAATTTTCCTAATCTTTCTGTTCAAGCGCCATCTAC | 2.64 RPM ratio (pull-down/input) |
| GATGATTGTTCTCCCAGCTGATGAATTGATCTTCTCGAGTAAACAAATTTTCCTAATCTTTCTGTTCAAGCGCCATCTAC | 0.956 RPM ratio (pull-down/input) |
| GATGATTGTTCTCCCAGCTGATGAATTATGATATTCGAGTAAACAAATTTTCCTAATCTTTCTGTTCAAGCGCCATCTAC | 1.24 RPM ratio (pull-down/input) |
| GATGATTGTTCTCCCAGCTGATGAATTTTTTAGCTCGAGTAAACAAATTTTCCTAATCTTTCTGTTCAAGCGCCATCTAC | 0.853 RPM ratio (pull-down/input) |
| GATGATTGTTCTCCCAGCTGATGAATTGTTGAATTCGAGTAAACAAATTTTCCTAATCTTTCTGTTCAAGCGCCATCTAC | 1.15 RPM ratio (pull-down/input) |
| GATGATTGTTCTCCCAGCTGATGAATTCGAGTGGTCGAGTAAACAAATTTTCCTAATCTTTCTGTTCAAGCGCCATCTAC | 0.752 RPM ratio (pull-down/input) |
| GATGATTGTTCTCCCAGCTGATGAATTATGACCTTCGAGTAAACAAATTTTCCTAATCTTTCTGTTCAAGCGCCATCTAC | 0.925 RPM ratio (pull-down/input) |
| GATGATTGTTCTCCCAGCTGATGAATTGGACTATTCGAGTAAACAAATTTTCCTAATCTTTCTGTTCAAGCGCCATCTAC | 0.893 RPM ratio (pull-down/input) |
| GATGATTGTTCTCCCAGCTGATGAATTGTTTAGCTCGAGTAAACAAATTTTCCTAATCTTTCTGTTCAAGCGCCATCTAC | 1.89 RPM ratio (pull-down/input) |
| GATGATTGTTCTCCCAGCTGATGAATTCATGTAATCGAGTAAACAAATTTTCCTAATCTTTCTGTTCAAGCGCCATCTAC | 1.5 RPM ratio (pull-down/input) |
| GATGATTGTTCTCCCAGCTGATGAATTCGATCCGTCGAGTAAACAAATTTTCCTAATCTTTCTGTTCAAGCGCCATCTAC | 0.886 RPM ratio (pull-down/input) |
| GATGATTGTTCTCCCAGCTGATGAATTGGAACGTTCGAGTAAACAAATTTTCCTAATCTTTCTGTTCAAGCGCCATCTAC | 0.904 RPM ratio (pull-down/input) |

| Sequence | binding signal |
| --- | --- |
| GATGATTGTTCTCCCAGCTGATGAATTGTCAACATCGAGTAAACAAATTTTCCTAATCTTTCTGTTCAAGCGCCATCTAC | 2.76 RPM ratio (pull-down/input) |
| GATGATTGTTCTCCCAGCTGATGAATTAAAGCAATCGAGTAAACAAATTTTCCTAATCTTTCTGTTCAAGCGCCATCTAC | 1.32 RPM ratio (pull-down/input) |
| GATGATTGTTCTCCCAGCTGATGAATTTGTATTCTCGAGTAAACAAATTTTCCTAATCTTTCTGTTCAAGCGCCATCTAC | 1.44 RPM ratio (pull-down/input) |
| GATGATTGTTCTCCCAGCTGATGAATTCTAATCCTCGAGTAAACAAATTTTCCTAATCTTTCTGTTCAAGCGCCATCTAC | 0.781 RPM ratio (pull-down/input) |
| GATGATTGTTCTCCCAGCTGATGAATTGTGGGAATCGAGTAAACAAATTTTCCTAATCTTTCTGTTCAAGCGCCATCTAC | 1.08 RPM ratio (pull-down/input) |
| GATGATTGTTCTCCCAGCTGATGAATTATTCCTATCGAGTAAACAAATTTTCCTAATCTTTCTGTTCAAGCGCCATCTAC | 1.08 RPM ratio (pull-down/input) |
| GATGATTGTTCTCCCAGCTGATGAATTATCTTTCTCGAGTAAACAAATTTTCCTAATCTTTCTGTTCAAGCGCCATCTAC | 0.948 RPM ratio (pull-down/input) |
| GATGATTGTTCTCCCAGCTGATGAATTTTTATGTTCGAGTAAACAAATTTTCCTAATCTTTCTGTTCAAGCGCCATCTAC | 1.37 RPM ratio (pull-down/input) |
| GATGATTGTTCTCCCAGCTGATGAATTAGACGCGTCGAGTAAACAAATTTTCCTAATCTTTCTGTTCAAGCGCCATCTAC | 0.99 RPM ratio (pull-down/input) |
| GATGATTGTTCTCCCAGCTGATGAATTATATTGTTCGAGTAAACAAATTTTCCTAATCTTTCTGTTCAAGCGCCATCTAC | 2.08 RPM ratio (pull-down/input) |
| GATGATTGTTCTCCCAGCTGATGAATTTTGTAAATCGAGTAAACAAATTTTCCTAATCTTTCTGTTCAAGCGCCATCTAC | 1.5 RPM ratio (pull-down/input) |
| GATGATTGTTCTCCCAGCTGATGAATTAATAATATCGAGTAAACAAATTTTCCTAATCTTTCTGTTCAAGCGCCATCTAC | 1.51 RPM ratio (pull-down/input) |
| GATGATTGTTCTCCCAGCTGATGAATTGTATCTGTCGAGTAAACAAATTTTCCTAATCTTTCTGTTCAAGCGCCATCTAC | 1.08 RPM ratio (pull-down/input) |
| GATGATTGTTCTCCCAGCTGATGAATTGCCTATGTCGAGTAAACAAATTTTCCTAATCTTTCTGTTCAAGCGCCATCTAC | 0.918 RPM ratio (pull-down/input) |
| GATGATTGTTCTCCCAGCTGATGAATTTTTTGTCTCGAGTAAACAAATTTTCCTAATCTTTCTGTTCAAGCGCCATCTAC | 0.905 RPM ratio (pull-down/input) |
